According to PubChem BioAssay (NCATS):
Results filed as inconclusive are left out. Unmarked numbers belong to inactive results. Activity calls are given as the source filed them. The call rests on the fitted dose curve; in most records, active means well fitted activation curve with a large enough effect; inconclusive means small, poorly fitted or top-dose-only effect; inactive means no such curve, though single readings can be large or run the other way. Square brackets hold non-standard residues; d marks the D form. Peptide text beside a SMILES is read from it. * marks the point of attachment. ξ: configuration not given here. Hexanoyl = CCCCCC(=O)*; ξL = CC(C)CC(N)C(=O)O

Molecular target: Nuclear receptor subfamily 1 group I member 3 (Homo sapiens) (UniProt Q14994)
Assay: qHTS for Constitutive Androstane Receptor (CAR) Agonist screened against the NCATS CANVASS Library (AID 1347373);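 further: every well also contained 1.5 µM PK11195 alongside the test compound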; on activation: 0% is about no effect
Settings: HepG2-hCAR-CYP2B6 luciferase reporter, ONE-Glo luminescence; series mostly up to 46.1 µM; activation: at the top concentration
In short: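 HepG2 cells stably expressing hCAR and a CYP2B6-2.2kb luciferase reporter were treated for 24hr at 37C with compounds (11-point qHTS) in the presence of 1.5uM PK11195. Reporter activation was read by ONE-Glo luminescence.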
Potency means the concentration at half of the fitted maximal effect.

Sequence of Nuclear receptor subfamily 1 group I member 3 (Homo sapiens) (Q14994 whole entry, looked up): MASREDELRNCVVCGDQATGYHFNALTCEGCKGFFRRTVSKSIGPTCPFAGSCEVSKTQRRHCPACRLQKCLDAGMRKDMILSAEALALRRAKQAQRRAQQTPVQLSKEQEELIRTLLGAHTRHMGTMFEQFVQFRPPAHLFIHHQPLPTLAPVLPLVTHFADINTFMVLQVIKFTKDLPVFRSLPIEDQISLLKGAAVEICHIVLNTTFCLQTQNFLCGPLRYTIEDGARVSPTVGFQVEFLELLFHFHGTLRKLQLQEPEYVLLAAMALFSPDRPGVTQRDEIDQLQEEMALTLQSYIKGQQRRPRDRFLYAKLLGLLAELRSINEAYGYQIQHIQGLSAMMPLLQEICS

| SMILES | activation | Potency |
| --- | --- | --- |
| CC(=O)N[C@H](C)c1nc(/C=C/C=C/C(=O)CC2CC(=O)CC[C@]2(C)O)cs1 (stereo partly drawn) | 5.37% | – |
| CN1C(=O)C(=O)N2C(=C[C@]3(c4c[nH]c5ccccc45)c4ccccc4N[C@H]23)C1=O | 4.62% | – |
| CN1CC[C@]23c4ccccc4N[C@H]1[C@]21CCN(C)[C@H]3Nc2ccccc21 | 5.95% | – |
| C/C=C1/C2=CCCN3C(=O)O[C@H]([C@H]1O)[C@H]23 | -16.9% | – |
| O=C1CC(c2ccc(O)cc2)Oc2ccccc21 (stereo not drawn) | – | 23.4 µM (active) |
| COc1c(O)cc(O)c2c(=O)cc(-c3ccccc3)oc12 | 17.3% | – |
| COC1C(C)OC(OCC23C[C@@H]4[C@H](C)CC[C@H]4C4(C=O)CC2C=C(C(C)C)C34C(=O)O)[C@@H](O)[C@H]1O (stereo partly drawn) | 2.31% | – |
| CN1CC[C@@]2([C@@]34CCN(C)[C@@H]3Nc3ccccc34)c3ccccc3N[C@@H]12 | -4.48% | – |
| COc1ccc(-c2oc3cc(OC)cc(OC)c3c(=O)c2O)cc1 | 5.51% | – |
| CC[C@@H](C)[C@H]1NC(=O)C(CC(C)C)NC(=O)[C@@H](CC(C)C)NC(=O)[C@H](Cc2c[nH]c3ccccc23)NC(=O)CNC(=O)[C@@H](CC(N)=O)NC1=O (stereo partly drawn) (cyclo(GW[dL][ξL][dI][dN])) | -6.93% | – |
| Cc1cc(O)cc2c1C(=O)c1c(O)cc(O)cc1C2=O | 10.3% | – |
| C=C(Cl)[C@](Cl)(CBr)CC[C@@H](Br)C(C)(C)Cl | -14.3% | – |
| C=C(C)C(=O)O[C@H]1C[C@@]2(C)OC(=CC2=O)/C(C)=C\[C@H]2OC(=O)C(=C)[C@H]12 | -25.9% | – |
| C=C[C@]1(C)CC[C@@H]([C@H](C)C(=O)CC=C(C)C)O1 | 8.84% | – |
| CC[C@@H]1C[C@@]2(CC)OC(=O)[C@@]3(CC)[C@H](CC)[C@@H]1[C@@H]23 | 18.8% | – |
| [C-]#[N+][C@@]12C(=O)[C@@H]3[C@@H](O[C@@]4(C(=O)N(C)c5cccc1c54)C3(C)C)C(=O)[C@@]2(C)C=C | 9.1% | – |
| C[C@@]12CCC[C@@](C)(C(=O)OP(=O)(O)OC[C@H]3O[C@@H](n4cnc5c(N)ncnc54)[C@H](O)[C@@H]3O)[C@H]1C[C@@H](O)[C@@]13C[C@@H](CC[C@@H]21)[C@](C)(O)C3 | 1.71% | – |
| CCC(C)=C1OC(=O)[C@H](C)[C@H](O)[C@H](Cc2cccnc2)NC(=O)C(NC(=O)c2ncccc2O)C(C)OC1=O (stereo partly drawn) | 8.8% | – |
| C[C@@]12CCC[C@@](C)(C(=O)O)[C@H]1CC[C@@]13C[C@@H](CC[C@H]12)[C@](C)(O)C3 | -4.41% | – |

| SMILES | activation | Potency |
| --- | --- | --- |
| O=C1OC(CCO)c2cccc(O)c21 (stereo not drawn) | 1.93% | – |
| C=C1C[C@]23C=CC(=O)[C@@](C)(CCCC(C)C(=O)N[C@@H](CO)C(=O)O)[C@@H]2C[C@@H]1CC3 (stereo partly drawn) | -4.53% | – |
| COc1cc2ccc(=O)oc2c(O)c1O[C@@H]1O[C@H](CO)[C@@H](O)[C@H](O)[C@H]1O | 5.25% [at 27.5 µM] | – |
| C/C(=C\[C@@H](C)CC/C=C/CC/C=C/C(=O)O)[C@@H](O)[C@H](C)C(=O)CCCC1CC(=O)NC(=O)C1 | -7.06% | – |
| CO[C@@H](C[C@@H](C)[C@@H](O)/C=C/C=C/CNC(=O)C(C)(C)[C@H](O)\C(C)=C/C=C\C=C\Cc1cnco1)[C@]1(O)[C@@H](C)C(=O)N(C)[C@@]12COC2=O | -4.53% | – |
| O=C1CC(c2ccc(O)cc2)Oc2cc(O)cc(O)c21 (stereo not drawn) | 10.6% | – |
| O=C1CC(c2ccc(O)cc2)Oc2cc(O)ccc21 (stereo not drawn) | 15% | – |
| CN1CC[C@@]23c4ccccc4N[C@@H]1[C@@]21CCN(C)[C@@H]3Nc2ccccc21 | 0.874% | – |
| C[C@@]12CCC[C@@](C)(C(=O)O)[C@H]1C[C@@H](O)[C@@]13C[C@@H](CC[C@@H]21)[C@](C)(O)C3 | -3% | – |
| O=Cc1ccc2n1C[C@]1(OC2)O[C@H](CO)[C@@H](O)[C@@H]1O | 5.89% | – |
| C=C[C@@]1(C)CC[C@@H]([C@H](C)C(C)=O)O1 | 3.27% | – |
| C/C=C(/CO)C(=O)O[C@@H]1[C@H](O)[C@@H](C(=O)OC)O[C@@H]2C[C@H]3OC(n4cnc5c(N)ncnc54)[C@H](OC)[C@H]3O[C@@]12O (stereo partly drawn) | 5.38% | – |
| C/C=C/[C@H]1[C@H]2C(=O)c3c(O)c(C)c(O)c(C)c3[C@]1(C(=O)O)C(=O)C=C2C | 4.75% | – |
| C[C@@]12C[C@@H](C[C@@H]3C(=O)O[C@@H](c4ccoc4)[C@H](OC(=O)c4ccccc4)[C@@H]31)OC2=O | -4.05% | – |
| C=C1CCC2C(C)(C(=O)O)CCC(CC/C(C)=C/C(=O)NC(CCC(N)=O)C(=O)O)[C@@]2(C)C1 (stereo partly drawn) | 11.3% | – |
| C=C1[C@@]2(C)CC3C4(C)CCC(O)C(C)(C)C4CCC3(C)[C@]1(C(=O)OC)C(=O)C(C)(O)C2=O (stereo partly drawn) | -5.55% | – |
| CC(C)=CCC[C@]1(C)[C@H]2CC(=O)[C@@]3(CO3)[C@@H]1C2 | 2.7% | – |
| CCCCCC(=O)N[C@@H](CC(C)C)C(=O)N[C@H](C=O)CCC(=O)O (Hexanoyl-Leu-Glu-aldehyde) | -2.75% | – |
| CC1(C)CC[C@]2(CO)CC[C@]3(C)C(=CCC4[C@@]5(C)CC[C@H](O)C(C)(C)C5CC[C@]43C)C2C1 (stereo partly drawn) | -1.37% | – |
